Reference: PubChem BioAssay
The source made the active and inactive calls.

What was measured:
[1] = optical density shifts of acrAB sulA E. coli – strain DRC41, OD650, 48 h, E. coli filamentation inducer project, primary screen (AID 1152); conditions: higher = more signal, called active from +8 up or from −8 down;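 further: E. coli MC1000 strain DRC41 lacking acrAB efflux pump and sulA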
[2] = probe aLefty1 binding on compound microarray – biochemical, small-molecule microarray, 635/667 nm fluorescence, primary screen (AID 1153); conditions: higher = more signal;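 further: score merges spot fluorescence with signal-to-noise ratio from the scanned slide images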
[3] = plasmodial surface anion channel blockers, osmotic lysis – cell-based, P. falciparum Indochina, OD700, 1 h, primary screen (AID 1154); conditions: P. falciparum Indochina infected RBC osmotic lysis, higher = more signal, called active from +8 up or from −8 down
[4] = plasmodial surface anion channel blockers, osmotic lysis – cell-based, P. falciparum Indochina, OD700, 2 h, primary screen (AID 1155);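 further: lysis reports solute entry through the parasite surface anion channel PSAC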; conditions: P. falciparum Indochina infected erythrocytes, higher = more signal, called active from +8 up or from −8 down
[5] = changes in parasitized red cell lysis, either direction – P. falciparum Indochina, OD700, 3 h, PSAC antagonist project, primary screen (AID 1156); conditions: P. falciparum-infected erythrocytes, osmotic lysis, higher = more signal, called active from +8 up or from −8 down
[6] = plasmodial surface anion channel blockers, osmotic lysis – cell-based, P. falciparum Indochina, OD700, 18 h, primary screen (AID 1157); conditions: P. falciparum Indochina infected erythrocytes, osmotic lysis OD700, 18 h; higher = more signal, called active from +8 up or from −8 down
[7] = S6 kinase pathway phospho-S6 level changes – cell-based, A549, cytoblot, luminescence, serum-stimulated, primary screen (AID 1158); conditions: 5 h, higher = more signal;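 further: serum-stimulated A549 lung adenocarcinoma cells; signal is phosphorylated S6 detected by cytoblot immunostaining with HRP secondary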
[8] = target: NADPH oxidase 2 (Homo sapiens) (UniProt P04839); test: compounds shifting NOX2 Amplex Red fluorescence – cell-based, HEK293-NOX2, PMA-stimulated, NOX inhibitor project, primary screen (AID 1159); conditions: 45 min, higher = more signal, called active from +8 up or from −8 down; further: test concentration not given here
Sequence of NADPH oxidase 2 (Homo sapiens) (P04839 whole entry, looked up): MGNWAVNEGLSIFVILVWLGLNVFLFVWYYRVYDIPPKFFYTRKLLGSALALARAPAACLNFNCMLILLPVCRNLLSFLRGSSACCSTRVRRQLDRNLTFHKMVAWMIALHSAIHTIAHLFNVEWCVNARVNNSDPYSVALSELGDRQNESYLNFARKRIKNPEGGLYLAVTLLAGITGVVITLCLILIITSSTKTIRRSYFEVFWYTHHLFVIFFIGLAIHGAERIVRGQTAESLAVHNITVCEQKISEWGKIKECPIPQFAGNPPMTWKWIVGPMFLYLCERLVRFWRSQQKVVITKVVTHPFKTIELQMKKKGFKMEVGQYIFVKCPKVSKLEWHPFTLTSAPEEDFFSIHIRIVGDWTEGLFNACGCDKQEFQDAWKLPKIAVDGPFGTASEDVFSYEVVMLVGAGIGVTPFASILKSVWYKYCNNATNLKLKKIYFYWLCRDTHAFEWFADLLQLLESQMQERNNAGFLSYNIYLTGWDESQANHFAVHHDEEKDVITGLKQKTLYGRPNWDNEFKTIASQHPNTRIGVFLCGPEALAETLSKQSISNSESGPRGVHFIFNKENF

[9] = target: NADPH oxidase 4 (Homo sapiens) (UniProt Q9NPH5); test: compounds shifting NOX4 Amplex Red fluorescence – cell-based, HEK293-NOX4, tetracycline-induced, NOX inhibitor project, primary screen (AID 1160); conditions: HEK293-NOX4, Amplex Red H2O2 fluorescence, 45 min; higher = more signal, called active from +8 up or from −8 down
Sequence of NADPH oxidase 4 (Homo sapiens) (Q9NPH5 whole entry, looked up): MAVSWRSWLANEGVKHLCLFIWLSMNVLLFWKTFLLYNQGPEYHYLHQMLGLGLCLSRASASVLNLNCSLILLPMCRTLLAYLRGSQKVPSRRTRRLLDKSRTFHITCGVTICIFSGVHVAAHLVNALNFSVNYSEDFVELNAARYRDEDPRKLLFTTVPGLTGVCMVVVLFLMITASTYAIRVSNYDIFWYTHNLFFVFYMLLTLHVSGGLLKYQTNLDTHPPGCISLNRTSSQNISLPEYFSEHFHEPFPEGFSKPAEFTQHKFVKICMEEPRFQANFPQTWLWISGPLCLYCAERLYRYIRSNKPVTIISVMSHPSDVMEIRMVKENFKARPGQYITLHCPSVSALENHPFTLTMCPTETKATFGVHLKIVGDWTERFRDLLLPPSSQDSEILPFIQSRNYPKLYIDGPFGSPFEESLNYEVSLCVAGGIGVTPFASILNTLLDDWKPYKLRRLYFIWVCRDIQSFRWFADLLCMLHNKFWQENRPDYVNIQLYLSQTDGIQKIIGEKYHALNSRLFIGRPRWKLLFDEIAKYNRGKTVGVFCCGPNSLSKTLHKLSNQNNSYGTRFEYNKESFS

[10] = target: NADPH oxidase 5 (Homo sapiens) (UniProt Q96PH1); test: compounds shifting NOX5 Amplex Red fluorescence – cell-based, HEK293-NOX5, NOX inhibitor project, primary screen (AID 1161); conditions: HEK293-NOX5, ionomycin, 45 min, higher = more signal
Sequence of NADPH oxidase 5 (Homo sapiens) (Q96PH1 whole entry, looked up): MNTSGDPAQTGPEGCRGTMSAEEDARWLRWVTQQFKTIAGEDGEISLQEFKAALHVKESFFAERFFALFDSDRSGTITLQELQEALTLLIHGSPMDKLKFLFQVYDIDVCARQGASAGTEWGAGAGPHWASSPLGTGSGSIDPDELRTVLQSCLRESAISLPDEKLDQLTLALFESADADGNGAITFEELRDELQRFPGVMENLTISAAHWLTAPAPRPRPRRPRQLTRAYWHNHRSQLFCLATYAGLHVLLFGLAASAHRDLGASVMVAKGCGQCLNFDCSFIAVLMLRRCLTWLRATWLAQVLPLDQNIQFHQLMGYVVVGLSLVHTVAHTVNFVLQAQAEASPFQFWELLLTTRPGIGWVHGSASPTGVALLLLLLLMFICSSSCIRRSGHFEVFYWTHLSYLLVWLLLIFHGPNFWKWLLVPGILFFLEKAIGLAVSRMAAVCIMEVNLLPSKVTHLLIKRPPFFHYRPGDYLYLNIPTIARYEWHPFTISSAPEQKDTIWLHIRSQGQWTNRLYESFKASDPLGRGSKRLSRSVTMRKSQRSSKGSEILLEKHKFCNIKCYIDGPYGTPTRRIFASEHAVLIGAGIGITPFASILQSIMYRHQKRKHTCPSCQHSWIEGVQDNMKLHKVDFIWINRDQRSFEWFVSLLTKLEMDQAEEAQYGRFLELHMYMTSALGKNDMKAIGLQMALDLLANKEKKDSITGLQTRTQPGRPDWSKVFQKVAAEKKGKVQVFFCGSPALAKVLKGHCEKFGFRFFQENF

[11] = compound effects on lung adenocarcinoma cell viability – A549, calcein-AM fluorescence, 48 h, basal, profiling panel (AID 1162); conditions: higher = more signal; further: test concentration not given here
[12] = compound effects on differentiated 3T3-L1 adipocyte viability – cell-based, 3T3-L1 adipocytes, calcein-AM fluorescence, 48 h, basal, profiling panel (AID 1163); conditions: 3T3-L1 adipocytes viability, higher = more signal; further: test concentration not given here
[13] = compound effects on hepatocellular carcinoma cell viability – HepG2, calcein-AM fluorescence, 48 h, basal, profiling panel (AID 1164); conditions: higher = more signal; further: test concentration not given here
[14] = compound effects on multiple myeloma cell viability – MM1S, calcein-AM fluorescence, 48 h, basal, profiling panel (AID 1165); conditions: higher = more signal; further: test concentration not given here
[15] = calcein-AM signal in unstimulated myeloma cells – cell-based, calcein-AM fluorescence, 48 h, PK04 Diversity Set, profiling panel (AID 1166); conditions: RPMI8226 myeloma viability, higher = more signal;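 further: cells grown under basal conditions without added stimulus; test concentration not given here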
[16] = JC-1 mitochondrial signal, unstimulated HepG2 cells – cell-based, JC-1 fluorescence, 24 h, 100 nL compound, profiling panel (AID 1167); conditions: HepG2 mitochondrial potential, higher = more signal; further: test concentration not given here
[17] = JC-1 mitochondrial signal, unstimulated adipocytes – cell-based, JC-1 fluorescence, 3T3-L1 adipocytes, 24 h, 100 nL compound, profiling panel (AID 1168); conditions: JC-1 mitochondrial fluorescence, higher = more signal, called active from +8 up or from −8 down; further: test concentration not given here
[18] = JC-1 mitochondrial signal, unstimulated myeloma cells – cell-based, JC-1 fluorescence, RPMI8226, 24 h, 100 nL compound, profiling panel (AID 1169); conditions: JC-1 mitochondrial potential fluorescence, higher = more signal; further: test concentration not given here
[19] = JC-1 mitochondrial signal, unstimulated MM1S myeloma – cell-based, JC-1 fluorescence, 24 h, 100 nL compound, profiling panel (AID 1170); conditions: MM1S mitochondrial potential, higher = more signal; further: test concentration not given here
[20] = resazurin metabolic signal in A549 cells – cell-based, resazurin fluorescence, 24 h, PK04 Diversity Set, profiling panel (AID 1171); conditions: A549 viability, higher = more signal, called active from +8 up or from −8 down; further: test concentration not given here

SMILES	z-score [1]	composite z-score [2]	z-score [3]	z-score [4]	z-score [5]	z-score [6]	z-score [7]	z-score [8]	z-score [9]	z-score [10]	z-score [11]	z-score [12]	z-score [13]	z-score [14]	z-score [15]	z-score [16]	z-score [17]	z-score [18]	z-score [19]	z-score [20]
C#C[C@H]1Oc2ccccc2S(=O)(=O)N2CCC[C@@H]12	-0.789 (inactive)	-0.106	0.264 (inactive)	0.276 (inactive)	0.0691 (inactive)	0.0594 (inactive)	0.213	0.281 (inactive)	-1.29 (inactive)	-0.494	-0.308	-0.401	-1.19	0.132	-0.446	-0.777	-0.275 (inactive)	-0.18	-0.116	-0.424 (inactive)
COCCCNC(=O)[C@@]1(Cc2ccccc2I)c2ccccc2C(=O)N(Cc2ccccc2)[C@H]1c1ccc(CO)cc1	0.263 (inactive)	0.243	11.1 (active)	2.37 (inactive)	1.85 (inactive)	1.43 (inactive)	-0.231	0.0296 (inactive)	0.779 (inactive)	0.242	0.954	0.387	0.828	-0.657	-1.25	1.71	-0.432 (inactive)	-0.136	0.651	1.67 (inactive)
CCCNC(=O)[C@@]1(c2ccc([N+](=O)[O-])cc2)CC(=O)N(CC23CC4CC(CC(C4)C2)C3)[C@@H]1c1ccc(CO)cc1I	0.0121 (inactive)	0.181	26 (active)	13.3 (active)	1.82 (inactive)	1.87 (inactive)	-0.151	1.15 (inactive)	-0.037 (inactive)	2.21	-1.29	-0.738	-4.9	-3.81	-4.32	0.243	-0.0911 (inactive)	-0.872	-2.18	-3.39 (inactive)
CCN(CC)c1ccc(N2CC=CC34O[C@@H]5C=CCOC(=O)[C@@H]5[C@H]3C(=O)N(CCCCCO)[C@@H]4C2=O)cc1 (stereo not given in full)	0.825 (inactive)	0.271	1.29 (inactive)	0.172 (inactive)	1.36 (inactive)	0.113 (inactive)	-0.491	0.766 (inactive)	0.449 (inactive)	1.67	-0.46	1.1	-0.0753	-0.0913	0.199	0.497	0.876 (inactive)	0.0564	1.65	-0.0833 (inactive)
COC(=O)[C@@]1(Cc2ccc(OC)cc2)[C@H]2c3cc(C(=O)N4CCCC4)n(CCN4CCOCC4)c3C[C@H]2CN1C(=O)c1ccccc1	-0.861 (inactive)	2.2	0.32 (inactive)	-0.288 (inactive)	0.366 (inactive)	0.225 (inactive)	-0.286	0.99 (inactive)	-0.245 (inactive)	-3.66	-1.35	0.077	0.707	0.847	-1.16	2.52	0.642 (inactive)	0.28	-0.936	0.0452 (inactive)
C=C(COC)C(=O)CC[C@H](OC(=O)c1cccnc1)c1ccccc1OCCO	0.0928 (inactive)	0.473	8.77 (active)	0.805 (inactive)	0.0448 (inactive)	0.307 (inactive)	-0.283	-2.86 (inactive)	0.0432 (inactive)	-1.26	-0.414	-0.751	-1.24	-3.3	-3.76	-0.952	0.0833 (inactive)	-0.706	-2.25	0.138 (inactive)
COCCOC(=O)N1C(=O)[C@@]2(c3cc(C#CC4=CCCCC4)ccc31)[C@H](c1ccc(OCCO)cc1)N1[C@H](c3ccccc3)[C@H](c3ccccc3)OC(=O)[C@H]1[C@@H]2C(=O)Nc1nc2ccccc2s1	2.88 (inactive)	0.114	2.35 (inactive)	0.922 (inactive)	-0.419 (inactive)	1.83 (inactive)	1.24	0.821 (inactive)	0.824 (inactive)	1.35	0.642	0.0841	-0.153	-0.381	-0.259	-2.79	-0.216 (inactive)	-0.932	-1.63	-0.057 (inactive)
O=C1OCC=C[C@H]2OC34C=CCN(c5ccc(Cl)cc5)C(=O)[C@H]3N(CCCO)C(=O)[C@@H]4[C@@H]12 (stereo not given in full)	0.657 (inactive)	-0.128	0.204 (inactive)	-0.531 (inactive)	-0.172 (inactive)	-1.41 (inactive)	0.808	0.846 (inactive)	-0.895 (inactive)	2.6	-0.0108	1.46	-0.722	0.237	-0.802	-0.545	0.978 (inactive)	-0.454	0.856	-0.875 (inactive)
